Several values for one entry are separate records, joined by “and”; a condition that tells them apart may be missing. Equal entries are not always repeated. Results filed as inconclusive are left out. Activity calls are given as the source filed them. Unless noted, the call rests on the fitted dose curve.
Legend:
Aromatase (Homo sapiens) = Aromatase (Homo sapiens) (UniProt P11511); assay: qHTS assay to identify aromatase inhibitors (AID 743083; active means well fitted curve in the direction sought with a large enough effect in the repeat runs; an effect the other way counts as inactive or inconclusive; further: nearly all actives have a fitted effect of over 55% in size; further: potency means the concentration at half of the fitted maximal effect; on activity, negative = inhibition: series mostly up to about 70 µM)
[1] = biological target: Aryl hydrocarbon receptor (Homo sapiens) (UniProt P35869); assay: qHTS assay to identify small molecule that activate the aryl hydrocarbon receptor (AhR) signaling pathway (AID 743085; active means well fitted curve in the direction sought with a large enough effect in the repeat runs; an effect the other way counts as inactive or inconclusive; further: nearly all actives have a fitted effect of over 15% in size; further: potency means the concentration at half of the fitted maximal effect;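 on activation: HG2L7.5c1 human HepG2 liver cells with stably integrated DRE-driven firefly reporter; series mostly up to about 70 µM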)
Procedure, shortened: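 Luminescence (ONE-Glo) from a dioxin-responsive-element luciferase reporter in HG2L7.5c1 HepG2 cells after 24 hr compound exposure at 37C; viability measured by CellTiter-Fluor fluorescence beforehand.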

[2] = qHTS assay to identify small molecule antagonists of the retinoic acid receptor (RAR) signaling pathway (AID 1159552; active means well fitted curve in the direction sought with a large enough effect in the repeat runs; an effect the other way counts as inactive or inconclusive; further: nearly all actives have a fitted effect of over 50% in size; further: potency means the concentration at half of the fitted maximal effect)
Procedure, shortened: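 Luminescent RARE reporter read-out in C3RL4 cells: 6 hr co-treatment at 37 C of test compounds with retinol at 1 uM final. Cells plated overnight beforehand; luciferase reagent incubated 30 min at room temperature before reading.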

[3] = qHTS assay to identify small molecule agonists of the estrogen related receptor signaling pathway with the pleiotropic PPARgamma coactivator (PGC) from Tox21 10K library (AID 1224842; active means well fitted curve in the direction sought with a large enough effect in the repeat runs; an effect the other way counts as inactive or inconclusive; further: nearly all actives have a fitted effect of over 15% in size)
Procedure, shortened: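 Luminescence from One-Glo (30 min, room temperature) measured after PGC/ERR cells had 18 h at 37 C with pinned compound (23 nL in DMSO). Cells had been seeded at 2,000 per well and pre-incubated 6 h.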

[4] = qHTS assay to identify small molecule agonists of H2AX (AID 1224845; active means well fitted activation curve with a large enough effect in the signal ratio in the repeat runs, not every such curve was filed as active; the % refers to the signal ratio; further: potency means the concentration at half of the fitted maximal effect)
Procedure, shortened: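 Phospho-H2AX Ser139 measured by HTRF (ex 320 nm; em 665 and 620 nm) after 24 hr antibody incubation. Compounds, 15 concentrations, 0.76% DMSO, were applied to CHO-K1 cells for 3hr at 37C before lysis.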

[5] = A CellTox Green Cytotoxicity Assay to monitor cytotoxicity in HepG2 cells - 0 hour (AID 1224882; active means well fitted curve in the direction sought with a large enough effect in the repeat runs; an effect the other way counts as inactive or inconclusive; further: nearly all actives have a fitted effect of over 35% in size)
Procedure, shortened: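 Using 1536-well format, dye-containing HepG2 suspension was seeded, allowed 5 h at 37 C/5% CO2, dosed by pintool with compounds, positive and negative controls, and imaged for fluorescence across 40 h.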

[6] = qHTS assay to identify small molecule HDAC inhibitors (AID 1259364; active means well fitted curve in the direction sought with a large enough effect in the repeat runs; an effect the other way counts as inactive or inconclusive;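 further: wild-type HCT-116 cells with endogenous class I/II HDAC activity; top concentration of the series differs between compounds; nearly all actives have a fitted effect of over 45% in size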)
Procedure, shortened: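 Read-out: luminescence of HDAC-Glo I/II reagent, 30 min RT, reflecting class I/II deacetylase activity in whole HCT-116 cells pre-exposed 2 h to DMSO-dissolved compounds.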

[7] = qHTS assay to identify small molecule agonists of the sonic hedgehog signaling (Shh) pathway (AID 1259368);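 further: NIH/3T3-derived 3T3Gli1-Luc cells carrying a stable Gli1-driven firefly luciferase reporter; series mostly up to about 92 µM; nearly all actives have a fitted effect of over 15% in size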
Procedure, shortened: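 A Gli1 transcriptional response element controlled firefly luciferase in 3T3Gli1-Luc cells. Compounds and a positive control were added 4 hr after plating, and cells were incubated a further 24 hr at 37 C before luminescence detection.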

[8] = Caspase-3/7 induction in CHO-K1 cells by small molecules, qHTS assay (AID 1346980; active means well fitted curve in the direction sought with a large enough effect in the repeat runs; an effect the other way counts as inactive or inconclusive; further: nearly all actives have a fitted effect of over 15% in size)
Procedure, shortened: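 Luminescent Caspase-Glo 3/7 read (30min, room temperature) quantified apoptosis induction. Cells were wild-type CHO-K1, treated with compound for 17hr at 37 C and 5% CO2.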

[9] = biological target: Acetylcholinesterase (Homo sapiens) (UniProt P22303); assay: Acetylcholinesterase (AChE) small molecule antagonists: colormetric cell-based qHTS assay (AID 1347395); further: nearly all actives have a fitted effect of over 30% in size
Procedure, shortened: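 Colorimetric readout: DTNB quantifies thiocholine from acetylthiocholine hydrolysed by endogenous AChE of SH-SY5Y cells (2,000/well, plated overnight). Compound pretreatment 30 min, substrate incubation 90 min, both 37 C.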

[10] = biological target: Acetylcholinesterase (Homo sapiens) (UniProt P22303); assay: Acetylcholinesterase (AChE) small molecule antagonists: enzyme-based qHTS assay (AID 1347397); conditions: Potency: AChE enzyme activity inhibition; outcome: AChE enzyme activity inhibition; further: nearly all actives have a fitted effect of over 55% in size; further: potency means the concentration at half of the fitted maximal effect
Procedure, shortened: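 rhAChE 50 mU/mL (dispensed) + cpd or DMSO, 30 min RT; add DTNB/acetylthiocholine cocktail, 10 min RT; colorimetric thiocholine readout. qHTS, 1536-well format.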

[11] = biological target: Acetylcholinesterase (Homo sapiens) (UniProt P22303); assay: Acetylcholinesterase (AChE) small molecule antagonists: fluorescence cell-based qHTS assay (AID 1347398); conditions: Potency: AChE activity; outcome: AChE activity; further: nearly all actives have a fitted effect of over 50% in size; further: potency means the concentration at half of the fitted maximal effect
Procedure, shortened: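 Read-out is Thiolite Green fluorescence at Ex/Em = 490/520 nm, formed by reaction with thiocholine released when cellular AChE in SH-SY5Y cells hydrolyzes acetylthiocholine. Compounds were preincubated 30 min at 37 C before substrate.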

[12] = biological target: Acetylcholinesterase (Homo sapiens) (UniProt P22303); assay: Acetylcholinesterase (AChE) small molecule antagonists: enzyme-based qHTS assay with human liver microsomes (AID 1347399); conditions: Potency: qHTS inhibition; outcome: qHTS inhibition; further: nearly all actives have a fitted effect of over 60% in size; further: potency means the concentration at half of the fitted maximal effect
Procedure, shortened: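 Recombinant human AChE (50 mU/mL in the enzyme mix) and human liver microsomes (0.25 mg/mL final) were preincubated with compound and NADPH (0.25 mg/mL final) for 30 min at 37 C. Acetylthiocholine/DTNB was then added; thiocholine was read colorimetrically after 10 min at room temperature.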

[13] = Caspase-3/7 induction in HepG2 cells by small molecules, qHTS assay (AID 1346978; active means well fitted curve in the direction sought with a large enough effect in the repeat runs; an effect the other way counts as inactive or inconclusive; further: nearly all actives have a fitted effect of over 15% in size)
Procedure, shortened: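 Caspase-3/7 induction was measured by Caspase-Glo 3/7 luminescence (30 min, room temperature) after a 17 hr compound exposure of wild-type HepG2 cells seeded at 2,000 per well and pre-incubated 5 hr.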

[14] = qHTS assay to identify small molecule agonists of the estrogen related receptor (ERR) signaling pathway (AID 1224820; active means well fitted curve in the direction sought with a large enough effect in the repeat runs; an effect the other way counts as inactive or inconclusive)
Procedure, shortened: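 ERR reporter cell line (from NTP), 2,000 cells/well, incubated 6 h before compound addition, then 18 h at 37 C. Luminescence measured 30 min after One-Glo reagent at room temperature.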

[15] = system: estrogen-related receptor alpha (ERRalpha) with PGC-1alpha coactivator, human; assay: qHTS assay to identify small molecule antagonists of the estrogen related receptor signaling pathway with the pleiotropic PPARgamma coactivator (PGC) (AID 1224821);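 further: series mostly up to about 46 µM; lower luminescence signal means antagonism of PGC/ERR signalling; nearly all actives have a fitted effect of over 50% in size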
Procedure, shortened: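 PGC/ERR reporter cell line, plated 6 h before compound addition, then exposed 18 h at 37 °C. Luciferase activity read by luminescence 30 min after One-Glo addition; decrease indicates antagonism.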

[16] = qHTS assay to identify small molecule antagonists of the estrogen related receptor signaling pathway with the pleiotropic PPARgamma coactivator (PGC) cell viability counter screen (AID 1224822; active means well fitted curve in the direction sought with a large enough effect in the repeat runs; an effect the other way counts as inactive or inconclusive;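 further: series mostly up to about 46 µM; viability read after 17.5 h compound exposure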)
Procedure, shortened: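 PGC/ERR cells were plated at 2,000 per well and allowed 6 h to settle before compound addition. Following 17.5 h at 37 C, CellTiter-Fluor reagent was added and fluorescence was read 30 min later.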

[17] = qHTS assay to identify small molecule agonists of the estrogen related receptor signaling pathway with the pleiotropic PPARgamma coactivator (PGC) (AID 1224823; active means well fitted curve in the direction sought with a large enough effect in the repeat runs; an effect the other way counts as inactive or inconclusive)
Procedure, shortened: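 PGC/ERR reporter cells seeded 6 h, then exposed to compounds (23 nL in DMSO) for 18 h at 37 C. One-Glo luciferase luminescence read after 30 min at room temperature.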
On the % scale 0 is the no-effect control and ±100 the full control effect.

Sequence of Aromatase (Homo sapiens) (P11511 whole entry, looked up): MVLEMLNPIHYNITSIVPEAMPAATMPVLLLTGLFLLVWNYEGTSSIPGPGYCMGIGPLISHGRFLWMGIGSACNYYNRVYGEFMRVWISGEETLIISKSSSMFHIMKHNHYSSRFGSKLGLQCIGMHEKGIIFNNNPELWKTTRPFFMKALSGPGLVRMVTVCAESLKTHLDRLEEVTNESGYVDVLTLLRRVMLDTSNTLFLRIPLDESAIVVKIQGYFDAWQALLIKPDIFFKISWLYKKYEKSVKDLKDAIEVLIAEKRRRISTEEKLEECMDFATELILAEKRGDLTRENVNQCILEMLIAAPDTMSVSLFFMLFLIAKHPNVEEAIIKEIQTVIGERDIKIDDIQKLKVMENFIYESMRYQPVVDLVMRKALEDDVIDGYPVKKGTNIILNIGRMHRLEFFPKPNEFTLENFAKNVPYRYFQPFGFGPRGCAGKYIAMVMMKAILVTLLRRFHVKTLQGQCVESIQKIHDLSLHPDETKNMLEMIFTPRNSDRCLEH
Sequence of Aryl hydrocarbon receptor (Homo sapiens) (P35869 whole entry, looked up): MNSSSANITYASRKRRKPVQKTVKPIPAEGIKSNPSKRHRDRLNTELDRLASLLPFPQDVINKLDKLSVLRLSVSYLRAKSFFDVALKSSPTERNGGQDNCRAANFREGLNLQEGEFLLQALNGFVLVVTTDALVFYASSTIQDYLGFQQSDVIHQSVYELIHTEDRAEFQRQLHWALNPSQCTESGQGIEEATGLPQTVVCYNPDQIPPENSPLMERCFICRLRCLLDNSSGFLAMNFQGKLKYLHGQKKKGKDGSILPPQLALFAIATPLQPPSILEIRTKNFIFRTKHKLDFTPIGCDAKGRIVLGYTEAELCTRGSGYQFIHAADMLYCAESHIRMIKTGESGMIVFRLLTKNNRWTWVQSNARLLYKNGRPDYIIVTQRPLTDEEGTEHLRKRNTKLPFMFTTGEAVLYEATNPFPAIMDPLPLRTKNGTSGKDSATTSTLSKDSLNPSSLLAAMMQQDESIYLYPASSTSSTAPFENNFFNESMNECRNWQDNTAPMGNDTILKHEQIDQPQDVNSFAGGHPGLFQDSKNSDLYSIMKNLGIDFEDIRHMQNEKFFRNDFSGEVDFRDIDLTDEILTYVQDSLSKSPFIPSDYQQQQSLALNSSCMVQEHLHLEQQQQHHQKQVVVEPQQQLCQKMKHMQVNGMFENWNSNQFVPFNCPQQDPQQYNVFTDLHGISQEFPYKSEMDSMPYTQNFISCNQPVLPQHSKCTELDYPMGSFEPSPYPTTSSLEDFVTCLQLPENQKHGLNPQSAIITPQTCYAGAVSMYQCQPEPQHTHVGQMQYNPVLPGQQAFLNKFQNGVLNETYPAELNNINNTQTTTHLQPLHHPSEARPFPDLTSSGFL
Sequence of Acetylcholinesterase (Homo sapiens) (P22303 whole entry, looked up): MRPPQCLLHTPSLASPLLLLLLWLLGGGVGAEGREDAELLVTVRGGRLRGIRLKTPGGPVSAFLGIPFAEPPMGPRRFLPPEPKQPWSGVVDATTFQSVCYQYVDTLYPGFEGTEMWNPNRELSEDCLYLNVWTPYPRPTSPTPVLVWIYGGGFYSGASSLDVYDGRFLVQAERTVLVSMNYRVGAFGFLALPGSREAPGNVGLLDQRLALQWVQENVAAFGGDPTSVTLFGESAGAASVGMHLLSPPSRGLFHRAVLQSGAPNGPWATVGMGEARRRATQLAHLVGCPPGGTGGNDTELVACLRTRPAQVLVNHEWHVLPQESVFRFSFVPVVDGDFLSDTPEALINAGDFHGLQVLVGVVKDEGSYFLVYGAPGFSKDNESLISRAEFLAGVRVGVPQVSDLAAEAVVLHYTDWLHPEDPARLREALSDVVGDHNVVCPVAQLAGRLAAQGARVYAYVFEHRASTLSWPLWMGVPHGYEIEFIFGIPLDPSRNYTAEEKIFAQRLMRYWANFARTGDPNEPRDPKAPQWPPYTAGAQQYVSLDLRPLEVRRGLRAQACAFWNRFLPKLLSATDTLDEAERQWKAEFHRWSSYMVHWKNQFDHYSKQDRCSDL

Cc1cc(C(C)(C)c2ccc(O)c(C)c2)ccc1O
inactive: Potency [1] | Potency [3] | Potency [4] | Potency [5] | outcome [6] | outcome [7] | outcome [8] | Potency [9] | Potency [10] | Potency [11] | Potency [12]
active: Potency (Aromatase (Homo sapiens)) 65.3 µM | Potency [2] 58.2 µM

CNC(=O)Oc1cc(C)c(SC)c(C)c1
inactive: Potency [5] | outcome [6] | outcome [7] | Potency [13] | outcome [8]
active: Potency [4] 63.5 µM | Potency [10] 3.56 µM | Potency [11] 1.59 µM | Potency [12] 22.4 µM

CCOC(=O)C(O)(c1ccc(Cl)cc1)c1ccc(Cl)cc1
active: Potency (Aromatase (Homo sapiens)) 4.37 µM and 30.6 µM | Potency [1] 24.6 µM | Potency [2] 30.9 µM and 30.6 µM | Potency [4] 90.7 µM and 89.8 µM
inactive: Potency [5] | outcome [6] | outcome [7] | Potency [9] | Potency [10] | Potency [11] | Potency [12]

Brc1c2ccccc2c(Br)c2ccccc12
inactive: activity, negative = inhibition (Aromatase (Homo sapiens)) 2.07% [at 8.47 µM] | activation [1] -3.68% [at 8.47 µM] | activity, negative = inhibition [2] 4.27% [at 8.39 µM] | activation (H2AX phosphorylation) [4] -2.5% [at 14 µM] | activity, negative = inhibition [9] 0.841% [at 10.5 µM] | activity change, negative = inhibition [10] 0.273% [at 10.5 µM] | activity change, negative = inhibition [11] 6.02% [at 10.5 µM] | activity change, negative = inhibition [12] 1.07% [at 10.5 µM]

CCC(C)=O
inactive: Potency (Aromatase (Homo sapiens)) | Potency [2] | Potency [4] | Potency [9] | Potency [10] | Potency [11] | Potency [12]

Nc1ccc([N+](=O)[O-])cc1
inactive: Potency (Aromatase (Homo sapiens)) | Potency [14] | Potency [15] | Potency [16] | Potency [17] | Potency [4] | Potency [5] | outcome [6] | outcome [7] | outcome [8] | Potency [9] | Potency [10] | Potency [11] | Potency [12]

O=S(=O)(C(Cl)(Cl)Cl)C(Cl)(Cl)Cl
inactive: Potency [3] | Potency [5] | outcome [6] | outcome [7] | Potency [13] | outcome [8] | Potency [9] | Potency [10] | Potency [11] | Potency [12]
active: Potency [2] 9.69 µM

Cc1c(N)cccc1[N+](=O)[O-]
inactive: Potency (Aromatase (Homo sapiens)) | Potency [2] | Potency [9] | Potency [10] | Potency [11] | Potency [12]

ClC(Cl)=C(c1ccc(Cl)cc1)c1ccccc1Cl
inactive: Potency [5] | outcome [6] | outcome [7] | Potency [13] | outcome [8] | Potency [9] | Potency [10] | Potency [11] | Potency [12]

CC(C)(C)c1cc(C(C)(C)C)c(O)c(C(C)(C)C)c1
inactive: Potency (Aromatase (Homo sapiens)) | Potency [1] | Potency [13] | Potency [9] | Potency [10] | Potency [11] | Potency [12]
active: Potency [4] 101 µM

N#Cc1cc([N+](=O)[O-])ccc1N
inactive: Potency [2] | Potency [3] | Potency [4] | Potency [5] | outcome [6] | outcome [7] | Potency [13] | outcome [8] | Potency [9] | Potency [10] | Potency [11] | Potency [12]
